Data published in PubChem BioAssay (NCI).
Compounds without any hit were thinned out: in the full panel of roughly 83,000, 20% have a hit.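 Step 1: grow cells in 96-well plates. Step 2: add test compound at a single concentration. Step 3: incubate 48 h. Step 4: record percent growth.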 Values without a mark were called inactive. Active and inactive are the calls of the source. The calls were made as follows: active = growth percent below 10; inactive = the rest.

Legend:
Assay in all cases: NCI-60 one-dose screen, 48 h (100 = growth as untreated, 0 = no growth, -100 = all killed)
Settings in all cases: 10 µM
SK-MEL-2 melanoma = tested on: SK-MEL-2 melanoma
SN12C renal = tested on: SN12C renal
UO-31 renal = tested on: UO-31 renal
TK-10 renal = tested on: TK-10 renal
ACHN renal = tested on: ACHN renal
CAKI-1 renal = tested on: CAKI-1 renal
A498 renal = tested on: A498 renal
CCRF-CEM leukemia = tested on: CCRF-CEM leukemia
MOLT-4 leukemia = tested on: MOLT-4 leukemia
SR leukemia = tested on: SR leukemia
RPMI-8226 leukemia = tested on: RPMI-8226 leukemia
OVCAR-8 ovarian = tested on: OVCAR-8 ovarian
OVCAR-5 ovarian = tested on: OVCAR-5 ovarian
OVCAR-4 ovarian = tested on: OVCAR-4 ovarian
SK-OV-3 ovarian = tested on: SK-OV-3 ovarian
IGROV1 ovarian = tested on: IGROV1 ovarian
OVCAR-3 ovarian = tested on: OVCAR-3 ovarian
HS 578T breast = tested on: HS 578T breast
NCI/ADR-RES ovarian = tested on: NCI/ADR-RES ovarian

Row | Structure (SMILES) | growth (SK-MEL-2 melanoma) | growth (SN12C renal) | growth (UO-31 renal) | growth (TK-10 renal) | growth (ACHN renal) | growth (CAKI-1 renal) | growth (A498 renal) | growth (CCRF-CEM leukemia) | growth (MOLT-4 leukemia) | growth (SR leukemia) | growth (RPMI-8226 leukemia) | growth (OVCAR-8 ovarian) | growth (OVCAR-5 ovarian) | growth (OVCAR-4 ovarian) | growth (SK-OV-3 ovarian) | growth (IGROV1 ovarian) | growth (OVCAR-3 ovarian) | growth (HS 578T breast) | growth (NCI/ADR-RES ovarian)
1 | Oc1ccccc1-c1nnc(Cn2c(Cc3cccc4ccccc34)nc3ccccc32)o1 | 83.1% | 94.5% | 63% | 99.2% | 93.9% | 94.3% | 106% | 99.4% | 90.9% | 94.8% | 95.8% | 101% | 96.8% | 99.2% | 98.7% | 111% | 101% | 99.5% | 93.8%
2 | CC1=CSC2=NC(c3ccc(Cl)c(Cl)c3)=CC(c3ccc(Cl)cc3)N12 (stereo not given) | -14.1% (active) | 13.7% | 7.9% (active) | 18.6% | 13.5% | 5.28% (active) | -12% (active) | 31.9% | 35.2% | 0.606% (active) | 82.3% | 29.1% | 91.8% | 62.5% | -19.9% (active) | -52% (active) | 18% | -1.12% (active) | 92.9%
3 | CS(=O)(=O)Nc1ccc(Nc2c3ccccc3nc3cc(Cl)ccc23)cc1 | 74.1% | 13.9% | 0.84% (active) | 55% | 9.36% (active) | 6.38% (active) | 48.5% | 7.94% (active) | -5.91% (active) | 7.92% (active) | 41.3% | 25.5% | 63.1% | 56.7% | 42.6% | 29.8% | 56.3% | 81.8% | 44.8%
4 | CN(C)CCCN(Cc1ccccc1O)C(=S)Nc1ccc(Cl)cc1 | 112% | 98.2% | 78.8% | 104% | 95% | 99.7% | 77.5% | 109% | 106% | 95% | 93.5% | 98.2% | 110% | 111% | 107% | 106% | 112% | 89% | 104%
5 | COc1cc(CSc2nc3ccc(C)cc3c(=O)n2Cc2ccccc2)cc(OC)c1OC | 1.08% (active) | 40% | 32.1% | 52.7% | 46.7% | 28.8% | 7.01% (active) | 23.6% | 30.8% | 18% | 54.1% | 35.2% | 45.4% | 53.1% | 23.9% | 24.3% | -22.7% (active) | 20.7% | 12.7%
6 | Cc1ccccc1C1=N[C@@H](Cc2ccccc2)C(=O)c2c(nc3ccccn23)N1 | 115% | 107% | 80.6% | 138% | 94.5% | 88.9% | 98.2% | 105% | 111% | 122% | 98.4% | 92.8% | 101% | 98.7% | 111% | 108% | 108% | 102% | 95.6%
7 | CCN1CCN(c2ccc(Nc3ncnc4c3nnn4CCc3cc(OC)cc(OC)c3)cc2)CC1 | 110% | 93.7% | 81.3% | 114% | 106% | 102% | 65.6% | 86.4% | 88.9% | 89.2% | 91.1% | 87.5% | 86.7% | 86.7% | 101% | 111% | 99.2% | 88.2% | 92.3%
8 | CNCCCNCCCN1C(=O)c2ccc3c4c(ccc(c24)C1=O)C(=O)N(CCCNCc1ccccc1OC)C3=O | -49.9% (active) | 2.51% (active) | 18.2% | -14% (active) | 16.6% | 24.6% | 28.8% | 4.62% (active) | -23.8% (active) | -0.146% (active) | -16.2% (active) | -31.9% (active) | 5.23% (active) | -91.5% (active) | 36.8% | -40.7% (active) | -17.6% (active) | 4.28% (active) | 63%
9 | COCCNCC(O)Cn1c2ccc(Cl)cc2c2cc(Cl)ccc21 (stereo not given) | -79.4% (active) | -91.9% (active) | -20% (active) | 58.6% | 10.5% | 8.86% (active) | 62.6% | -23.2% (active) | 4.5% (active) | -19.9% (active) | -36.9% (active) | -69.9% (active) | -79.1% (active) | -97.3% (active) | 52.7% | -38% (active) | -46.3% (active) | -12.3% (active) | -6.15% (active)
10 | c1ccc(COCC[P+](c2ccccc2)(c2ccccc2)c2ccccc2)cc1 | -14.8% (active) | 5.38% (active) | 46.9% | 8.09% (active) | 45.2% | 59.9% | -2.41% (active) | 2.79% (active) | -10.1% (active) | -15.6% (active) | -30.3% (active) | 3.8% (active) | 24.2% | 6.56% (active) | -0.443% (active) | -8.1% (active) | 3.01% (active) | 32.9% | 81.8%
11 | COc1ccc(/C=C2\CCC3C(CCCC34OCCO4)C2=O)cc1 (stereo not given) | 88.4% | 96.8% | 80.5% | 95.3% | 93.6% | 80.2% | 106% | 79.1% | 78.2% | 35.5% | 81.2% | 97.2% | 91.7% | 100% | 97.1% | 83% | 75% | 106% | 75.8%
12 | O=NN(CCCl)C(=O)NCc1ccc(-c2ccc(CNC(=O)N(CCCl)N=O)cc2)cc1 | 95.1% | 97.8% | 67.7% | 105% | 105% | 96.6% | 102% | 93.3% | 82.3% | -5.09% (active) | 93.5% | 94% | 115% | 114% | 95.8% | 66.6% | 115% | 116% | 100%
13 | CCCCCCCCCCCC(=O)NCCCN(C)C | 92.2% | 86.6% | 85% | 96% | 99.9% | 83.4% | 72.2% | 65% | 88.9% | 2.57% (active) | 78.4% | 93.7% | 91.1% | 96.5% | 95.6% | 92% | 108% | 106% | 98.7%
14 | Cc1ccc(/C(CS(=O)(=O)c2ccc(C)cc2)=N\O)cc1 | 104% | 89.3% | 93% | 82.7% | 91.7% | 92.4% | 92.2% | 86.7% | 102% | 83.7% | 96.6% | 97.2% | 90.9% | 96.1% | 112% | 102% | 118% | 113% | 106%
15 | Cc1ccc(NC(=O)/C=N/O)cc1C | 103% | 103% | 71.6% | 122% | 99.1% | 92.1% | 3.77% (active) | 90% | 85.7% | 87% | 96.6% | 98.6% | 96.9% | 85.2% | 81.3% | 117% | 87% | 95.7% | 112%
